Data as given in the supplement of paper PMC11417369.
± gives the standard deviation of the averaged measurements. The full ranking holds about 25,000 sequences; the median of “ln(normalized median fluorescence intensity)” is about 7.9, and the highest 2% start at about 11. The full list was thinned out, with the highest values kept by preference.

tested on: PfAP2-I AP2 domain 3 (GST-tagged); test: gcPBM binding intensity (ln(normalized median fluorescence intensity)); higher = stronger DNA binding
How it was run: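 Binding intensity values are the highest Masliner-normalised natural-log median intensity among replicate spots of either probe orientation. The binding step lasted 1 h in 1× PBS with 1% milk, 0.2 mg/ml BSA, 0.5% salmon testes DNA and 0.03% Triton X-100, using GST-tagged P. falciparum DNA-binding domains expressed in E. coli on an Agilent 4 × 180k array of primer-extended double-stranded 36-bp intergenic genomic probes plus negative controls. Alexa488 anti-GST antibody and a 488 nm scan detected bound protein.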

Row | Sequence | gcPBM binding intensity (ln)
1 | CAAGTATTAATTATGTGTACATATATATATATATAT [XGTACX_site5311] | 9.36 ± 0.23
2 | ATGAGTGCACAAATATATATATATATATATATATAT [CACACA_negctrl_site404] | 11 ± 0.56
3 | TTTTCTTGATTTTGTAGTACATTTTTACGATATTTT [XGTACX_site63] | 7.94 ± 0.55
4 | ATGTTCATTATATGCACACATATATATAAATGTAAT [CACACA_site2908] | 9.34 ± 0.3
5 | ACATTTTTTTTTTTTTTTCTTTTTCTTTTTCTTTTT [CACACA_negctrl_site1295] | 7.72 ± 0.52
6 | GTTTCCTTAATATTCACACACATATATATAATATAT [CACACA_site1856] | 8.22 ± 0.54
7 | TATATGAAGTACACAATACACACTAATTATATATAA [CACACA_site2608] | 8.155 ± 0.035
8 | ATATATATATATATAGTGCATAAAATAAGTTTCTAA | 10.8 ± 0.21
9 | TTATAATATTAATGTGCACACAATTAAAATATTATA [CACACA_site2046] | 10.6 ± 0.26
10 | CACATACACATACAAACACACATTATGTATATATAT [CACACA_site1599] | 8.16 ± 0.84
11 | TAGAACAAATAAAACACACACATATATATATATATG [CACACA_site2768] | 8.06 ± 0.41
12 | AAATTCCACGGACACACACACATATAAATAAATAAA [CACACA_site4811] | 8.23 ± 0.37
13 | TACTATTTTTATAATACACACATATATTTGTGATAT [CACACA_site1775] | 7.84 ± 0.44
14 | AAAAAAAAAAAAAAGGTGCATACTTTGAATTAATAT [GTGCAC_site9401] | 9.87 ± 0.17
15 | AATAAATTCATGATAGTGCAAAAATTATTTTTGTTA | 9.49 ± 0.028
16 | ACATATTATTCAAGTGCACACTTTATATTTATGATT [CACACA_site3295] | 9.715 ± 0.035
17 | ATCAACATTATGGTTAGTACTTAGTGAATTGTTAAT [XGTACX_site4926] | 7.63 ± 0.59
18 | CTAAATTATAGATCAGTGCAATTTAATATGAGTCCA | 8.91 ± 0.22
19 | TTATGTTCTTTAAAACCACACACCCCCCAACCCCCC [CACACA_site8742] | 10.9 ± 0.44
20 | TTTTTTTTTTTTCACGTGCACTATACATATAAGTAA | 11.1 ± 0.23
21 | TTTTTTTTTTTTTTGGTGCACATAGAAATTCTAAAA [GTGCAC_site9809] | 10.9 ± 0.6
22 | CATTTTGTTTTAAAGTGTACATTATGTAATATAAAA [XGTACX_site647] | 7.84 ± 0.43
23 | TATGAAAAAATATATACACACATAATAAAGGTATAT [CACACA_site3737] | 7.73 ± 0.59
24 | TTATATGCATAAAAAGGTACACATATATAAATAAAT [XGTACX_site6894] | 8.23 ± 0.4

Row | Sequence | gcPBM binding intensity (ln)
25 | TAATAATTATTGCACGCACACAAAAACCTATAGATT [CACACA_site2931] | 11 ± 0.67
26 | TTTCACATATATATGGTGCATATTTTATGTGTAAAT [GTGCAC_site9937] | 9.95 ± 0.52
27 | TTTCACCATATAAACGTGCACACTACAAAAATATAT [CACACA_site2547] | 11.1 ± 0.35
28 | TTCAATAGGTATAATTGTACTTAATAATATATTGTT [XGTACX_site8363] | 7.53 ± 0.42
29 | AATTAATAAGAAAGGTGTACAGAAAAAAAAAAATAT [XGTACX_site2106] | 8.46 ± 0.43
30 | AATATAATATAATGCACACATAAACAAAAAAAAAAA [CACACA_site783] | 11.2 ± 1
31 | TATAAATATCTGAATTGTACAGGTGAAAAAAAAAAT [XGTACX_site1867] | 8.04 ± 0.62
32 | ACATACATATGTAAATGTACAAAATATCCATAGATT [XGTACX_site2782] | 7.54 ± 0.77
33 | AAAATTTATAGTATGGTGCATAAAAATATATATATA | 11.4 ± 0.23
34 | AAAAATAAAGGGTGTGCACACAAAAATATATATATA [CACACA_site1727] | 9.8 ± 0.14
35 | TATTCTTCAATTTAAAGTACAAAAATTACTATACTT [XGTACX_site6599] | 7.58 ± 0.28
36 | CATTTATATAAAGAATGTACACACAGAAATGCACAC [XGTACX_site4718] | 10.2 ± 0.2
37 | GCACAAATATATATATATATATATATATATATATAT [GTGCAC_negctrl_site661] | 9.07 ± 0.54
38 | ATATGTAGATGATATTATTACTTTTCAAAAATTCAA [CACACA_negctrl_site933] | 7.58 ± 0.39
39 | AAAAGCACCGTTCGTTGTACACTGAAACACTTTTGT [XGTACX_site199] | 8.2 ± 0.76
40 | TTTTTATTTTTTGTCTGTACATATATAAATTTATTA [XGTACX_site1525] | 7.88 ± 0.47
41 | GTTGAAAAAAAAAATGCACACGCATACATATAATAT [CACACA_site8117] | 8.71 ± 0.29
42 | ACAAAATTTACAAAATGTACAAAATTTACAAAGTAT [XGTACX_site6463] | 7.54 ± 0.56
43 | TTTGAATACTGAATGGTGCAAATTGTTCTCCCCATG | 10.9 ± 0.61
44 | GTATAATATTTTAATGCACACACACTAATAAAAAAA [CACACA_site8939] | 11.1 ± 0.76
45 | ATAATTTCATAATACGTGCACATAATATATAAAAAA | 11.385 ± 0.007
46 | TTTTTGTTATTTTTAGTGCACATTTAAGGGTGTATT | 11.4 ± 0.53
47 | AGGATATAAAGTTGTGCATGTCAAGTGCACCGTATT [TGCATGCA_site451] | 11 ± 0.35
48 | ATATTTTATTTTAATACACACAAGTTATATAACCAC [CACACA_site6508] | 8.19 ± 0.48

Row | Sequence | gcPBM binding intensity (ln)
49 | TTATAATTTTTGAGCACACACAAGCATATATATATA [CACACA_site1798] | 9.475 ± 0.049
50 | CTATGCATTTATAGTGCATGTAAAATATAAGATAAT [TGCATGCA_site71] | 9.86 ± 0.085
51 | GTATTATTATTTTATGCATGTACATTGAATTATATT [TGCATGCA_site34] | 8.26 ± 0.44
52 | CATAAAAATGGATACACACACATAATATATATATAT [CACACA_site3619] | 9.08 ± 0.11
53 | ATAAAAATGGATGAATATAAAAAAAAAAAAATATAT [CACACA_negctrl_site182] | 7.74 ± 0.59
54 | ATAAAGGAATTTTATACACACAACATATATATATAT [CACACA_site2861] | 9.45 ± 0.6
55 | TTTGATAAATTATACACACACAATATATATAAAATA [CACACA_site2023] | 7.72 ± 0.51
56 | TGTAATAATTATTGCACGCACACAAAAACCTATAGA [CACACA_site2932] | 10.8 ± 0.88
57 | AATAATCTATATTGTACACACAAAATGGGAAAAAAA [CACACA_site6969] | 8.11 ± 0.73
58 | AAAAAAAAACACGCATGTACATAAAAATAATCATAC [XGTACX_site1086] | 7.96 ± 0.57
59 | ATATAATATCTGTATACACACATATTATATAATATT [CACACA_site5940] | 7.86 ± 0.51
60 | TTTGTGTTTATAAATTGTACAAAGGTGCAAGAAGAA [XGTACX_site2159] | 11.1 ± 0.87
61 | ATAAGAATATATAGAGTGCGTTGAAGAATTATAATA | 9.89 ± 0.27
62 | TGAAAAAAAAAAAAAAAAAAAAGAAAAAAAAAAAAA [CACACA_negctrl_site709] | 7.82 ± 1.2
63 | TTTGTATTAAAAAAAAAAAAAAAAAAAATGAATAAA [TGCATGCA_negctrl_site292] | 7.34 ± 0.41
64 | AAGGTAGAAATATGTTGTACGGTTTGGAGGAAGCAA [XGTACX_site1105] | 8.12 ± 0.49
65 | ATACACACTCAAAAAAGTACTTAACTACATGAATTG [XGTACX_site6366] | 7.79 ± 0.55
66 | CTCTATAAATGCTGCACACACATTTAATTATTTAAG [CACACA_site2582] | 9.045 ± 0.064
67 | ATTAAATTAAAATAATGTACTTAATACTTTTGCTTA [XGTACX_site8404] | 7.39 ± 0.39
68 | ACATATAAATATTGTGTGCACACACATAATATATAT | 10.2 ± 0.18
69 | TGAAGGATATATTCCGTGCACATATAAATATATACA | 11.035 ± 0.007
70 | TGTTTTATTTTTTTTGTGCACATACCTTTAGCATCA [GTGCAC_site9812] | 10.64 ± 0.064
71 | ATATTTATTTATATGTGTACTTATGTTTATATAAAA [XGTACX_site4250] | 8.02 ± 0.21
72 | TTCATTCAAATTAACGTGCACATTATTAGTAAAAAC | 11.05 ± 0.035

Row | Sequence | gcPBM binding intensity (ln)
73 | TATAGGTATATATAAGTGCAATATATATGTATATAC [GTGCAC_site9427] | 10.9 ± 0.41
74 | ATTAGCAACATTGATAAATATAAACACACGAAAACA [TGCATGCA_negctrl_site97] | 8.09 ± 0.68
75 | CATATAAAAATATATGCACACAAATAAAAAATTATA [CACACA_site9210] | 8.94 ± 0.39
76 | TTTTTTATTCATGTAACACACATTTAATTATGAATT [CACACA_site2706] | 7.98 ± 0.58
77 | GGTATTTTCACATATAGTACACAAAAATAAAATAAA [XGTACX_site2139] | 8.48 ± 0.099
78 | TTGCATTAATTTATGTGTACATATAAATTTTTATTT [XGTACX_site3060] | 8.21 ± 0.15
79 | TCCTGCCTCTCTTTGGTGCGTTGTAACCCTCGAGGA | 10.3 ± 0.11
80 | CATGCCTTTAAAAAGGTGCAAACATTTTCACAAACA | 10.4 ± 0.35
81 | TTTATTTATATAATTACACACATATATACGCAAATG [CACACA_site2794] | 7.78 ± 0.31
82 | TAAACGTTAGTATGTGTGCACATTAGTAATTTAAAA | 9.65 ± 0.3
83 | ACACATACATACATATGTACATATATACATATATAC [XGTACX_site5559] | 8.45 ± 0.83
84 | CCCGTAAATACAAAAAGTACAAAAGTTCATCTTATA [XGTACX_site1154] | 7.93 ± 0.99
85 | TTTAATTATTAAATGGTGCACTTGAAATATAAAAAT | 11 ± 0.45
86 | TACACACCTAACTATGCATGCATCAATATAGTGGAT [TGCATGCA_site443] | 7.76 ± 0.75
87 | ATATATTTATTAAGGTGTACAAAAATTATGTTGCAT [XGTACX_site7546] | 8.26 ± 0.35
88 | ATATATCCAATATATATATATATATATATATATATA [CACACA_negctrl_site160] | 9.2 ± 0.67
89 | AAGTTTAAAATCTTTGCACACATATAAATAAATATA [CACACA_site2554] | 8.94 ± 0.12
90 | TTTTTTTTTTATTGTACATGCAAAAAATTCCACACA [TGCATGCA_site279] | 8.31 ± 0.32
91 | TTCATATTCGATAAAGTGCATTAATTTTATTTATCA | 11.3 ± 0.73
92 | TAATTAAAAAATAAAAAAAAAAAAAATTAAAACAAA [CACACA_negctrl_site500] | 7.2 ± 0.58
93 | TTTGTTTTTCATAGTGCACACATAACCAAAAATAGT [CACACA_site9030] | 11.3 ± 0.46
